Drawing on PubChem BioAssay AID2528 (National Center for Advancing Translational Sciences (NCATS), 2010), this text covers Potency and activity change, negative = inhibition for 89 compounds.

“And” between values parts separate entries of the source, which are not always exact repeats. Equal entries are not always repeated. Screen size: about 350,000 compounds; about 700 (0.2%) were called active. The call rests on the fitted dose curve; in most records, active means well fitted inhibition curve with a large enough effect; inconclusive means small, poorly fitted or top-dose-only effect; inactive means flat fitted curve, though single readings scatter. The list comes from a sample in which actives are over-represented; it also holds similar structures and randomly drawn compounds. Entries that show only a call come without a potency.
Potency means the concentration at half of the fitted maximal effect.

The test deals with RecQ-like DNA helicase BLM (Homo sapiens) (UniProt P54132). The experiment in a line: qHTS Assay for Inhibitors of Bloom's syndrome helicase (BLM). Further: nearly all actives have a fitted effect of over 35% in size. The conditions noted are these: recombinant BLM DNA unwinding, fluorescence dequenching; series mostly up to 56.1 µM.
Sequence of RecQ-like DNA helicase BLM (Homo sapiens) (P54132 whole entry, looked up): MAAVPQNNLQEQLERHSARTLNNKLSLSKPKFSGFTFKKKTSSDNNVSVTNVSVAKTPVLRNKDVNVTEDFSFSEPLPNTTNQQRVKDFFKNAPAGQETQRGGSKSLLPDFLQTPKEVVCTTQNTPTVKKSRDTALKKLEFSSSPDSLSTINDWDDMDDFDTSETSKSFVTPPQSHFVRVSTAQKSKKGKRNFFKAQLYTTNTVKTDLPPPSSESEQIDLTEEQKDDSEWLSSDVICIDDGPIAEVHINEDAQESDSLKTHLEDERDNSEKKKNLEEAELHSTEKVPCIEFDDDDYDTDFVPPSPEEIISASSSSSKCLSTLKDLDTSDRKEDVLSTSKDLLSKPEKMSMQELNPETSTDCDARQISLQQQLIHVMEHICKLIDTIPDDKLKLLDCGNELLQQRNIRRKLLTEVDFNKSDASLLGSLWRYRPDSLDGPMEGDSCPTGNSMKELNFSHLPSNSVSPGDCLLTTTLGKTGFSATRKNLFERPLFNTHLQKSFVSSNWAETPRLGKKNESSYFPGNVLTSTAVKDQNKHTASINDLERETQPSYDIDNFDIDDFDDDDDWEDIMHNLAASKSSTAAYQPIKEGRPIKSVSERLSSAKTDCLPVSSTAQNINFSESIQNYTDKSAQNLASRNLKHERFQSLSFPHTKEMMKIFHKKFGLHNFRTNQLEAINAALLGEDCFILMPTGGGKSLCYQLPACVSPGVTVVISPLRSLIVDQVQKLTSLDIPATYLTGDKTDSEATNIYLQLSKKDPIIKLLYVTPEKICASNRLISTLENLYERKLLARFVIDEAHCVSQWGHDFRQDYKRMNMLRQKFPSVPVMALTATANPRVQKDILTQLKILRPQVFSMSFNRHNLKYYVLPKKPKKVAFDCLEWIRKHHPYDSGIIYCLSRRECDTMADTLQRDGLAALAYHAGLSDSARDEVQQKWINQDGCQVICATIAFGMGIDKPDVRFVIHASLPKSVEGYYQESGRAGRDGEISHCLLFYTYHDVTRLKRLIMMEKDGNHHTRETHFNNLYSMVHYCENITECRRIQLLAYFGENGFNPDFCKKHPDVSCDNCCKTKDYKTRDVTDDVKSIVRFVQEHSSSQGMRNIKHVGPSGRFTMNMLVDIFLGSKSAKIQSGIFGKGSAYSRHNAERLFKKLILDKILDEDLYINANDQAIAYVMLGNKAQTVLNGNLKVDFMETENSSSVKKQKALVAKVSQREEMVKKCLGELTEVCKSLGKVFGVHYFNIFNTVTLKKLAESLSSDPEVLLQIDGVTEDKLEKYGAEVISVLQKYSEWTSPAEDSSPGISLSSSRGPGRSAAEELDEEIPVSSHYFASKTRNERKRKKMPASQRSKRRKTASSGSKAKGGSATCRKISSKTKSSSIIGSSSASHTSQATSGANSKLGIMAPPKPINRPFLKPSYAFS
On to `C/C=C(\C)C(=O)OC1C(OC(=O)C2(C)OC2C)c2cc3ccc(=O)oc3cc2OC1(C)C` (centres undefined), for which the Potency entry is “inactive”.

As for `CCCNC(=O)c1c(N)n(-c2ccc(S(N)(=O)=O)cc2)c2nc3ccccc3nc12`, the Potency is 20 µM (active). On the same count and under the same terms, next, `CCC(C)[C@@H](N)C(=O)O` (some centres undefined): “inactive”; `N#Cc1c(C(F)(F)F)cc(-c2cccs2)nc1N1CCCCC1`: “inactive”. Turning to `COC(=O)[C@H]1C[C@@H]1[C@H](NC(=O)Oc1ccc(F)cc1)c1ccccc1`, the Potency entry is “inactive”. Turning to `CCOC(=O)c1c(SCC(=O)Nc2cccc(C)c2C)nc(=O)[nH]c1C`, the Potency result is “inactive”. The same measure, in the same setting: to `CCOC(=O)c1ccc(-c2ccc(/C=C(\C#N)C(=O)Nc3ccc(OCC)cc3)o2)cc1` belongs “inactive”.

Regarding `C=C/C1=C/Cc2ccccc2[C@H](C[N+](=O)[O-])C(C(=O)OC)(C(=O)OC)C1`, the Potency result is “inactive”.

`COC(=O)N1C(/C=C/C=C/c2ccc(OC)cc2)=Cc2ccccc2C1CC(C)=O` (centres undefined): the activity change, negative = inhibition is -6.97% [at 12.4 µM] (inactive).

For `C=CCC(C)(O)c1ccco1` (centres undefined), the Potency result was “inactive”. Turning to `CC(=O)OCC1OC(C#CCCCc2ccccc2)C=CC1OC(C)=O` (centres undefined), the activity change, negative = inhibition was -2.87% [at 12.4 µM] (inactive) and 2.33% [at 12.4 µM] (inactive).

Turning to `c1ccc(CSc2nnc(-c3ccco3)c(-c3ccco3)n2)cc1`, the Potency was 14.1 µM (active).

With `Cc1ccc(OCCCC(=O)Nc2ccc(S(=O)(=O)Nc3cc(C)nc(C)n3)cc2)cc1`, the Potency result was “inactive”. For `CN(c1ccccc1)c1nc(N)c([N+](=O)[O-])c(NCc2ccco2)n1`, the Potency entry was “inactive”. Same read-out and setting: next, `Cc1ccc(NC(=O)CSc2nc(CSc3ccc(C)cc3)cc(=O)[nH]2)cc1`: “inactive”. For `O=C(c1cc2ccccc2s1)N1CCN(c2ccccn2)CC1`, the Potency entry was “inactive”.

As to `COC(=O)[C@@]1(Cc2ccc(F)cc2)[C@@H]2[C@@H](CC(=O)[C@H]2CC(=O)C(=O)N2CCCC2)CN1C(=O)c1ccccc1`, the Potency result was “inactive”. As to `COc1ccc(-c2nc(-c3ccccc3)oc2Nc2ccc3ccccc3c2)cc1`, the Potency result is “inactive”. As for `O=C(O)c1cc(Cl)c(Cl)cc1C(=O)Nc1cccc2ncccc12`, the Potency entry was “inactive”. Take `COC(=O)CC1c2ccccc2C(Cc2ccc(OC)cc2)=C(C)N1C(=O)OC` (centres undefined): the activity change, negative = inhibition was 1.25% [at 12.4 µM] (inactive).

With `CC(=O)OCC(=O)C1CCC2C3CCC4=CC(=O)CC[C@@]4(C)C3CC[C@]12C` (some centres undefined), the Potency entry is “inactive”. `COC1[C@H](OC(N)=O)C(O)[C@H](Oc2ccc3c(O)c(NC(=O)c4ccc(O)c(CC=C(C)C)c4)c(=O)oc3c2C)OC1(C)C` (some centres undefined): the Potency result is “inactive”. Turning to `Cc1ccc(N=C2NC(=O)/C(=C/C=C/c3ccco3)S2)cc1C`, the Potency was 11.2 µM (active). Still for that read-out and setting: next, `N#Cc1cccc(CS(=O)(=O)c2nnnn2-c2cc(C(F)(F)F)cc(C(F)(F)F)c2)c1`: “inactive”; `COC(=O)[C@@H]1CC2=CC(=O)CC[C@]2(C)[C@@]23O[C@@H]2C[C@@]2(C)[C@@H](CC[C@@]24CCC(=O)O4)[C@H]13`: “inactive”. Take `O=C(NC1CC(=O)N(c2ccc(F)cc2)C1)c1ccc(S(=O)(=O)N2CCCC2)cc1` (centres undefined): the Potency result was “inactive”.

Take `CCCC[C@H]1C(=O)N(c2ccccc2)N(c2ccc(O)cc2)C1=O`: the Potency result was “inactive”. For the compound `CN(C(=O)COC(=O)c1cc(-c2ccco2)nc2ccccc12)C1CCS(=O)(=O)C1` (centres undefined), the Potency is 3.16 µM (active). Take `Cc1cc(N(C)C)nc(Cl)n1`: the Potency result is “inactive”. `O=c1c(CCc2ccccc2)nc2cncnc2n1C1CC1`: the Potency entry is “inactive”.

Consider `COc1ccc(Nc2ncc3c(n2)CCN(C(=O)OC(C)(C)C)C3)cc1`, for which the Potency result is “inactive”.

With `COc1ccc(NS(=O)(=O)c2cc3c4c(c2)CC(=O)N4CCC3)cc1Cl`, the Potency result was “inactive”. Same read-out and setting: to `Cc1ccc(NS(=O)(=O)c2ccc(N/N=C/c3ccccc3OCC(=O)O)c([N+](=O)[O-])c2)c(C)c1` belongs 7.08 µM (active); to `COc1ccc(OCCCn2c(C3CC(=O)N(c4ccc(F)cc4)C3)nc3ccccc32)cc1` (centres undefined), “inactive”; to `COc1ccc2c3c1OC1CC(O)C=C[C@@]31CCN(C)C2` (some centres undefined), “inactive”. Still for that read-out and setting: to `C=C1O[C@@](CO)(n2cnc3c(N)ncnc32)[C@H](O)[C@@H]1O` belongs “inactive”; to `Cn1c(COc2ccc(Cl)cc2)nc2ccccc2c1=O`, “inactive”; to `Cc1c(CC(=O)N2CCN(C(=O)C3COc4ccccc4O3)CC2)c(=O)oc2c(O)c(O)ccc12` (centres undefined), 8.91 µM (active). As for `C[C@H]1Cc2c(-c3ccccc3)nc3c(c2CO1)CN(S(=O)(=O)c1ccc(Cl)c2nonc12)CC3`, the activity change, negative = inhibition was -0.0157% [at 12.4 µM] (inactive).

For the compound `CCOC(=O)C1CCCN(C(=O)c2ccc3c(c2)sc2nc(-c4ccc(CC)cc4)cn23)C1` (centres undefined), the Potency entry was “inactive”. Consider `CC(C)C[C@@H](CC(=O)N[C@@H](CCC(=O)O)CC(=O)O)NC(=O)[C@@H]1CCCC[C@H]1NC(=O)C[C@@H](NC(=O)C[C@H](Cc1c[nH]c2ccccc12)NC(=O)[C@@H]1CCCC[C@H]1N)C(C)C`, for which the Potency result was “inactive”. Still for that read-out and setting: to `O=C(N/N=C/C=C/c1ccco1)c1cccs1` belongs 22.4 µM (active). On to `Cc1ccc(-c2cc(C(F)(F)F)c(C#N)c(SCC(=O)Nc3ccccc3)n2)cc1`, for which the Potency result is “inactive”.

Take `OCCC(O)CO` (centres undefined): the Potency entry is “inactive”. Take `Nc1ncn(C2OC(CO)C(O)C2O)c(=O)n1` (centres undefined): the Potency result was “inactive”. Same read-out and setting: to `Cc1ccc(/C=C(\C#N)C(=O)Nc2cccc3ncccc23)o1` belongs 7.94 µM (active); to `CN1CCCC1CCO[C@@](C)(c1ccccc1)c1ccc(Cl)cc1` (some centres undefined), “inactive”; to `N[C@@H](C(=O)O)c1ccc(P(=O)(O)O)cc1`, “inactive”. As to `Nc1nc2[nH]c(=O)c(=O)[nH]c2c(=O)[nH]1`, the Potency result was “inactive”.

Turning to `COC(=O)C(C(=O)OC)[C@@H](NC=O)c1ccccc1`, the Potency entry is “inactive”.

Turning to `CC(=O)OCC1OC(C#Cc2ccccc2Cl)C=CC1OC(C)=O` (centres undefined), the activity change, negative = inhibition was 2.5% [at 12.4 µM] (inactive).

As to `COc1ccc2c(c1)O[C@@H](c1ccc3c(c1)OCO3)[C@H](OC(=O)NCc1ccco1)C2=O`, the Potency result was “inactive”. Regarding `Nc1ccc2nc3c(=O)[nH]c(=S)[nH]c3nc2c1`, the Potency is 2.82 µM (active). For `Cc1[nH]c2ccccc2c1C(c1ccccc1)c1cccs1` (centres undefined), the Potency entry is “inactive”. `CCC(C)NC(=O)c1c(N)n(/N=C/c2cccs2)c2nc3ccccc3nc12` (centres undefined): the Potency result is “inactive”. As for `O=c1c(-c2cc(F)cc(F)c2)nc2cnc(Oc3ccccc3)nc2n1C[C@H]1CCCO1`, the Potency result is “inactive”. In the case of `Cc1noc(C)c1-c1ccc2ncnc(NCc3ccc4[nH]ccc4c3)c2c1`, the Potency result was “inactive”.

For `COc1ccc(NC(=O)COc2ccc(C(=O)OCC(=O)N(C)C3CCS(=O)(=O)C3)cc2OC)cc1` (centres undefined), the Potency entry is “inactive”. On the same count and under the same terms, next, `CCC[C@@H]1C[C@@]1(CCC)C(NS(=O)(=O)c1cccc2cccnc12)c1ccc(Cl)cc1` (some centres undefined): “inactive”; `O=C(c1ccco1)N1CCC[C@@]2(CCN(c3ccccc3)C2)C1`: “inactive”; `CNc1nc(Nc2ccc(C)c(Cl)c2)nc(N)c1[N+](=O)[O-]`: “inactive”. For the compound `Clc1ccccc1CSc1nnc(-c2ccco2)c(-c2ccco2)n1`, the Potency was 14.1 µM (active). Regarding `CC(C)C1=CC2=CC[C@H]3[C@](C)(C(=O)O)CCC[C@]3(C)C2CC1` (some centres undefined), the Potency result is “inactive”. Consider `C#CCC(C(=O)OC)(C(=O)OC)C(C[N+](=O)[O-])c1ccccc1` (centres undefined), for which the activity change, negative = inhibition is 0.0811% [at 12.4 µM] (inactive). On to `Cc1cc2nc(NC(=O)c3ccc(S(=O)(=O)N4CCOCC4)cc3)sc2cc1C`, for which the Potency entry was “inactive”. In the case of `CCOC(=O)C1=NO[C@@]2(C=C(Br)C(=O)[C@H]3O[C@H]32)C1`, the Potency result is “inactive”. With `CO[C@H]1COC(=O)[C@@H](OCc2ccccc2)/C=C\[C@H](C)[C@@H](OC)COC(=O)[C@H](OCc2ccccc2)/C=C\[C@@H]1C`, the activity change, negative = inhibition was 6.6% [at 12.4 µM] (inactive). The same measure, in the same setting: next, `COc1ccc(-c2nc3c(c4c2C[C@H](c2ccccc2)OC4)CN(C(=O)C2CC2)CC3)c(C)c1`: -3.76% [at 12.4 µM] (inactive). Consider `COc1ccccc1CNC(=O)C(=O)NCC(c1cccs1)S(=O)(=O)c1cccs1` (centres undefined), for which the Potency result is “inactive”.

Take `Cc1ccc(CCNC(=O)C2CCN(c3nnc(-n4cccc4CNc4ccc(C)cc4)s3)CC2)cc1`: the Potency result was “inactive”. The same measure, in the same setting: to `CN(C)c1cccc(C(=O)Nc2nc3ccc(S(=O)(=O)NC(C)(C)C)cc3s2)c1` belongs “inactive”; to `O=P(O)(O)OC[C@H](O)CO`, “inactive”. In the case of `COc1ccc(/C=C2/SC(=O)N(CCCCCC(=O)Nc3ccccc3C(=O)O)C2=S)cc1`, the Potency result is “inactive”. As for `C#CCCCCCCCCCCCCCCCC(=O)O`, the Potency result is “inactive”. For the compound `O=C(N/N=C/c1ccco1)c1csc2c1CCCC2`, the Potency result is “inactive”. In the case of `COc1ccc(-c2nc3c(c(SCC(=O)Nc4ccc(C(=O)O)cc4)n2)Cc2ccccc2O3)cc1`, the Potency is 7.08 µM (active). Turning to `CC(C)Cn1c(N)c(C(=O)NCc2cccs2)c2nc3ccccc3nc21`, the Potency is 31.6 µM (active). As to `O=C(NCc1ccccc1)c1cc(-c2cccc(Cl)c2)on1`, the Potency result was “inactive”. Same read-out and setting: next, `COCCn1c(=O)c(CCc2ccccc2)nc2cnc(N3CCNCC3)nc21`: “inactive”. On to `COc1ccc2c(-c3ccccc3)cc(SCC(=O)N(C)C3CCS(=O)(=O)C3)nc2c1` (centres undefined), for which the Potency entry is “inactive”. In the case of `CCOC(=O)C1CCCN(C(=O)Cn2ncc3c(C)n(Cc4ccc(F)cc4)c(C)c3c2=O)C1` (centres undefined), the Potency entry was “inactive”. In the case of `CCCCS(=O)(=O)N1C2=NC(C(=O)OC)=C(C(=O)OC)[C@@H]3N(Cc4ccccc4)c4ccccc4[C@]23C[C@H]1C(=O)OC`, the activity change, negative = inhibition was -0.97% [at 12.4 µM] (inactive). On to `CCOC(=O)c1c(C)[nH]c2c1-c1ccccc1C(=O)C2=O`, for which the Potency was 2.82 µM (active). The same measure, in the same setting: next, `COc1cc(NS(=O)(=O)c2ccc3c(c2)OCC(C(=O)N2CCCC2)O3)cc(OC)c1` (centres undefined): “inactive”.

Consider `O=S(O)S(=O)(=O)O`, for which the Potency result is “inactive”. On the same count and under the same terms, next, `COc1ccc(OC)c2sc(N3CCN(C(=O)C4COc5ccccc5O4)CC3)nc12` (centres undefined): “inactive”. As to `N#Cc1ccccc1-c1ccc2ncnc(NCc3cccnc3)c2c1`, the Potency result is “inactive”. Regarding `O=C(NCc1cccs1)c1cc(-c2ccccn2)nc2ccc(Br)cc12`, the Potency result is “inactive”. `N#Cc1c(N2CCCCC2)nc(N)c2c(N)nc(SCC(=O)O)cc12`: the Potency was 28.2 µM (active).
